Most compounds without a hit are left out; they make up all but 3.1% or so of the library.
TRb SRC2 PPI: disrupts binding of human TR beta to SRC2; P10828; TRbeta-SRC2 peptide binding, fluorescence polarization; receptor liganded with 1 µM T3; Potency, µM (titrated, usually from 106 µM), for the others: at the highest dose activity change, negative = inhibition, actives largely listed as inhibitors; hit rate 0.065% among 280,000; AID 1469;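 note: plate controls were bound peptide for no effect and peptide without receptor for full effect; nearly all actives have a fitted effect of over 50% in size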
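Polarization signal, normalized between peptide-alone and full complex controls, measured compound effects on T3-liganded human TRb LBD (0.6 uM) binding 20 nM Texas Red SRC2 peptide after 5 hr.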
Tau fibril FP: blocks human tau fibril formation measured by polarization. P10636. K18 P301L tau heparin fibrillization, Alexa594 FP, 6 h. Potency, µM (titrated, usually from 57.7 µM), inactives show top-dose activity, negative = inhibition, actives largely listed as inhibitors. hit rate 0.39% among 280,000; note: nearly all actives have a fitted effect of over 55% in size
Target sequence (P10636 561-689 P618L limits assumed): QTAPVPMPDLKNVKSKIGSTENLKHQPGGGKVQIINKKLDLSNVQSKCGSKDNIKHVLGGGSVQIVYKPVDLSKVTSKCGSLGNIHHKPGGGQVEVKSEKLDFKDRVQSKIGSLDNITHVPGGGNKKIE
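Heparin (20 uM) drove fibril formation of recombinant tau K18 P301L, 15 uM unlabeled with 0.24 uM Alexa 594 label, for 6 hr at 37 C in 100 mM sodium acetate pH 7. Fluorescence polarization (555/632 nm) read 1 hr after 30 uM ThT.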
Tau fibril ThT: tau fibrillization inhibition (ThT binding) | P10636 | recombinant tau K18 P301L, heparin-induced fibrillization, ThT fluorescence | Potency, µM (series often up to 57.4 µM), inactives show top-dose activity, negative = inhibition, hits mostly inhibitors | hit rate 2.1% among 270,000; note: nearly all actives have a fitted effect of over 55% in size
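Recombinant human tau K18 fragment […] carrying P301L, 15 uM unlabeled plus 0.24 uM Alexa 594-labeled, was fibrillized with 20 uM heparin in 100 mM sodium acetate pH 7 for 6 hr at 37 C; 30 uM ThT fluorescence read after 1 hr.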
Tau fluor cs: counter-screen for tau fibril formation inhibitors | Potency, µM (titrated, usually from 57.7 µM), without a hit: at the top dose activity change, negative = decrease | AID 1463 | tau K18 P301L Alexa594 fluorescence, heparin fibrillization | hit rate 0.93% among 280,000; note: nearly all actives have a fitted effect of over 55% in size
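Human tau K18 P301L (15 uM unlabeled, 0.24 uM Alexa 594-labeled) in 100 mM sodium acetate pH 7 with 20 uM heparin, 6 hr at 37 C. ThT 30 uM added, 1 hr ambient; Alexa 594 FP and total fluorescence read at 555/632 nm.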
TR SRC2 fluor cs: counter-screen for TRb-SRC2 inhibitors: fluorescence interference. hit rate 0.29% among 280,000. AID 1479. Potency, µM (doses to about 106 µM), for inactives: top-dose fluorescence change, negative = quenching. TRb/SRC2 Texas Red total fluorescence interference; active = well fitted curve in either direction with a large enough effect; inconclusive = small, poorly fitted or top-dose-only effect
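Flags fluorescent or light-absorbing compounds by total fluorescence, S + 2P, at 555 nm excitation and 632 nm emission. Mixture: 20 nM Texas Red SRC2 peptide, 0.6 uM human TRb LBD, 1 uM T3, 5% DMSO; compound exposure 5 h at ambient temperature.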
An asterisk follows results filed as active; ? = inconclusive; . = not tested or not shown; [ ] = another dose, or the depositor's remark. Unless noted, calls come from the whole dose curve; as a rule, active = well fitted curve in the direction sought with a large enough effect; inconclusive = small, poorly fitted or top-dose-only effect, or another doubt; inactive = no such curve, though single readings can be large; an effect the other way counts as inactive or inconclusive. Unless noted, % is set by controls: 0 for no effect and ±100 for the full control effect; potency is the fitted concentration of half-maximal effect.

SMILES	TRb SRC2 PPI	Tau fibril FP	Tau fibril ThT	Tau fluor cs	TR SRC2 fluor cs
CSc1nc2cc(Oc3cccc(Cl)c3Cl)c(Cl)cc2[nH]1	1.4%	12.6µM*	?	?	2.7%
C=C(C)C(=O)OCC(CC)(COC(=O)C(=C)C)COC(=O)C(=C)C	8.4%[201 µM]	.	.	.	-0.6%[201 µM]
CCOC(=O)c1ccc(NC(=O)c2nc[nH]c2C(=O)N[C@@H](CC(C)C)C(=O)OCc2ccccc2)cc1	-0.8%	8.91µM*	?	-30.0%	-1.5%
CNc1cc([N+](=O)[O-])ccc1OCc1ccccc1	-8.3%	-3.5%	11.2µM*	?	-0.1%
COc1ccc(N2C(N)=C(C#N)C(c3cc(CN4CCOCC4)cs3)C3=C2CCCC3=O)cc1 (stereo unspecified)	7.3%	2.8%	-14.1%	-8.4%	-1.5%
CN(CCO)c1cc(Sc2nc3ccccc3s2)c2nonc2c1[N+](=O)[O-]	1.1%	-13.8%	28.2µM*	?	-1.2%
COc1ccc(CNc2ncnc3c2[nH]c2cc(OC)c(OC)cc23)cc1	-5.2%	?	?	10µM*[quencher]	-3.8%
COC1=C(Nc2ccccc2OC)C(=O)c2ccccc2C1=O	-1.1%	?	?	?	-3.2%
COc1ccc(C2CC(=O)c3cc(-c4nc(-c5cccc([N+](=O)[O-])c5)cs4)c(=O)n(-c4ccccc4)c3C2)cc1 (stereo unspecified)	1.0%	-9.5%	5.3%	?	-8.5%
c1csc(-c2cn3ccc4ccccc4c3n2)c1	1.2%	-48.5%	10µM*	-26.4%	0.3%
COCCNC(=O)CN(C(=O)CCC(=O)Nc1ccccn1)c1ccc(F)cc1	-4.0%	4.8%	-2.8%	0.4%	-0.9%
CCOc1ccc(-c2[nH]ncc2-c2csc(C)n2)c(O)c1	-10.2%	7.3%	-1.8%	-16.3%	1.3%
Cc1[nH][nH]c(=O)c1N=Nc1ccc(Cl)cc1	-0.2%	0.0%	8.91µM*	-15.4%	-6.4%
COc1ccc(/C=C2\CCn3c2nc2cc(C(=O)O)ccc2c3=O)cc1OC	-1.1%	-10.9%	?	-8.3%	-0.9%
N#C/C(=N\Nc1ccc([N+](=O)[O-])cc1)C(=N)N1CCOCC1	-9.8%	5.0%	?	0.6%	-6.1%
CCN(CC)S(=O)(=O)c1ccc(N=NC2=C(O)CC(C)(C)CC2=O)cc1	2.1%	-3.6%	-3.3%	-4.6%	0.7%
CCOc1ccc(N2C(=O)C3Sc4[nH]c(=O)sc4C(/C=C/c4ccccc4)C3C2=O)cc1 (stereo unspecified)	-8.5%	-16.3%	14.1µM*	?	2.1%
Cc1ccc(NC(=O)Cn2cc(S(=O)(=O)N3CCN(c4ccccc4F)CC3)c3ccccc3c2=O)cc1F	2.1%	14.1µM*	-4.0%	-28.8%	0.2%
CCCC(=O)Nc1ccc(-c2csc(N/N=C\c3ccncc3)n2)cc1	1.4%	?	.	15.8µM*[quencher]	-5.5%
CCOC(=O)c1cccc(NC(=O)N2CCC(CN3CCc4ccccc4C3)CC2)c1	2.7%	0.6%	-5.0%	-6.2%	-6.6%
O=C1O/C(=C/Br)CCC1c1cccc2ccccc12 (stereo unspecified)	-1.3%	?	17.8µM*	?	-1.7%
O=C(O/N=C\c1ccc(N2CCOCC2)c([N+](=O)[O-])c1)c1ccccc1Cl	1.3%	12.4%	12.6µM*	?	-3.2%
Cc1cccc(OCC(=O)N=Nc2c(O)[nH]c3ccc([N+](=O)[O-])cc23)c1	7.4%	-7.2%	3.98µM*	?	-2.5%
Cc1noc(NS(=O)(=O)c2ccc(N/C=C\C(=O)c3cccc4ccccc34)cc2)c1C	-1.9%	-5.1%	10µM*	-16.1%	-6.7%
CC(=O)OCC(NC(=O)C(COCc1ccccc1)NC(=O)OC(C)(C)C)C1OC(n2cc(C)c(=O)[nH]c2=O)C(OC(C)=O)C1OC(C)=O (stereo unspecified)	0.9%	.	.	.	0.0%

Assay outcomes deposited in PubChem by National Center for Advancing Translational Sciences (NCATS).
